This note sets out measurements from the supplement of paper PMC6555819.

The test system of this assay is VDR:RXRa (NR concentration 270 nM, RXRa partner concentration 90 nM). The assay can be described thus: PBM binding z-score (relative to random genomic background probes); higher = stronger binding; sequences stand for … in GC…GCGATTGACAGCGTAGAATGAAGG
The protocol: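 Protein-binding microarray (Agilent 4x180K custom design, double-stranded 60-nt probes: 5' GC cap, 34-nt variable region, 24-nt constant primer region; full probe sequence given). Purified or IVT nuclear receptor:RXRα heterodimers (3:1 NR:RXRα, mostly 270:90 nM) or homodimers were incubated for 1 h in PBS with 2% milk and no ligand, then detected with Alexa488 antibodies. Fluorescence from o1-orientation probes (~5 replicates averaged) was converted to z-scores against 500 random hg19 background probes. Variable regions are seed direct-repeat (DR0–DR5) sites, all their single-nucleotide variants and half-site ablations.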
Turning to AGCTCTAGGTAACCAAGTTCAGTGAATGCCGAAC, the PBM binding z-score is 3.88.

ACTCGGAGGAAAAAGGTCAGAGCTACGCCAGTGA registered a PBM binding z-score of 2.07.

CCTTACGGGTCAAGGCTATAGCACGGGTGGTACG registered a PBM binding z-score of 2.77.

AGAACGAGGGCACGCCGAGTTGATAGCAGAGTAG returned a PBM binding z-score of 2.27.

The sequence GCAACTGGGGCAAAGCAGGTTACCATAAGGTTGG registered a PBM binding z-score of 0.361.

On to CCTAGTTGGTCAGGAGGTCATACACCGGATATGA, for which the PBM binding z-score was 3.75.

Take AGAATAAGGTTACCAAAGATCAGGGAAACGCTTG: the PBM binding z-score was 0.872.

As to GCTATTAGTTGAAAGTGCAACCGAATGATTCTCG, the PBM binding z-score came out at 0.133.

In the case of GCTGCTCGGTCAGGTTGGTCAGCTAACGGGTACG, the PBM binding z-score is -0.457.

Consider CCTACTGCGCCATTCAGAGGTCATTGATCATATG, for which the PBM binding z-score was 3.85.

In turn, TCTTGTAGATCTGCAGGTTAAGAAAGCTGGCCAA came in with a PBM binding z-score of 0.239.

Consider ATATGTAGTTTAGCTGGGGTCATTCAGACTAGGC, for which the PBM binding z-score is 5.22.

Take CCTACTGGGACATCAGGTCATTGATATCAACGTT: the PBM binding z-score is 1.99.

ACAGACAGGTGATGAGGGTAACTCAGGCTATCAT came in with a PBM binding z-score of 0.16.

For GCATATAGGTAATACCAGGTGAAAGTCCGATTGT, the PBM binding z-score is -0.00851.

For the sequence ATCGTAAGGTCGAGGTGAGTATAGAGAAAGGGAA, the PBM binding z-score is 1.99.

Sequence CCTCGGAGGACAACTGGAGGTCAGAGCTGCCAGA showed a PBM binding z-score of 2.08.

Take CCTTACGAGTCACTCCAGGTTATAGCATCGGAGT: the PBM binding z-score turned out to be 1.24.

As to GGAACGAGGGCAGAGTTGATAGCATCTGTCGACG, the PBM binding z-score came out at 0.0819.

As to CCGACTGGGGCAAGGTTCCCATAACGCACAGCCA, the PBM binding z-score was -0.47.

ATCGAAAGGTCGTGAGGTGAGTATCCAGAAAGGC: the PBM binding z-score worked out at 3.39.

CTCGAAAGGTCGCTTGAGGTGAGTATACGGATAA: the PBM binding z-score worked out at 3.4.

As to TCTAGCAGGCCAGAGGGTCTCTCAAGAGGTACGG, the PBM binding z-score is -0.687.

The sequence CGAACGAGGGCATAAGTTGATAGCAAATGCCGAT displayed a PBM binding z-score of 0.652.

On to GCTATTAGTTGAAAGGACAACCGAATGATTCTCG, for which the PBM binding z-score is -0.113.

For CGTCCAAGGTCACAGGTCAGTGAAGAGATGACGG, the PBM binding z-score was determined as 4.91.

For CCGATTAGTTGACCATAAGGGCAACCGAAGCTCG, the PBM binding z-score is 0.252.

Regarding AGAATAAGGTTAAGATCAGGGAAACAGAATACAT, the PBM binding z-score came to 1.14.

ATCGAAAGGTCGAGGTGAGAATAGAGAAAGGGAA yielded a PBM binding z-score of 2.37.

For the sequence CAAACTAGGTCACAGAGATCAAAGTCCGTGCGTA, the PBM binding z-score turned out to be 4.39.

GCTGCTAGGTCAACTGGTGGTCAGCTAAAGCTCG registered a PBM binding z-score of 1.64.

GATCGGAGGACAAGGTCAGAGCTTTGTCCGTAGA yielded a PBM binding z-score of 1.44.

As to TCTGCTAGGTCAACGATGGTCAGGTAATCTGCTA, the PBM binding z-score worked out at 1.78.

Sequence CTCGAAAGGTTGTGCTCAGGTGAGTATACCAAAC came in with a PBM binding z-score of 0.214.

ATCTCTAGGTAAAAGTTCATTGAATCCCGAGGAT showed a PBM binding z-score of 2.82.

On to TCAGACAGGTGAGGGTAACTCAGGTACGCAGTCG, for which the PBM binding z-score came out at 0.677.

With TAGCCCAGGTCAGATCGGGCCAGTATACGCTATA, the PBM binding z-score was determined as 0.983.

On to CAAACTAGGTCAAGGTCCAAGTCGGTTTGTGCCA, for which the PBM binding z-score stood at 2.18.

In turn, TCTAGTTGGTTAAAGGTCACACACTCGAAATGCG had a PBM binding z-score of 4.86.

TCTATTAGTTGATTAGAGCAACCGAAACAGCGGA displayed a PBM binding z-score of 0.404.
